Bioassay records from PubChem BioAssay.
TDP1 cell noCPT: qHTS for Inhibitors of human tyrosyl-DNA phosphodiesterase 1 (TDP1): qHTS in cells in absence of CPT | DT40 Tdp1-/- hTDP1 cells, no CPT, ATP luminescence, 48 h | Potency, µM (doses to about 46.2 µM), for inactives: at the highest dose activity change, negative = growth inhibition, most hits filed as inhibitors | hit rate 15% among 420,000 | AID 686978, 2013; note: potency is the fitted concentration of half-maximal effect; nearly all actives have a fitted effect of over 55% in size
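Compound effects on proliferation are scored in DT40 Tdp1-/-;hTDP1 cells in the absence of CPT. ATP levels (CellTiter-Glo luminescence) are recorded after a ≥48 hr, 37 °C incubation.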
HT1080 IDH1KD tx: HT-1080 IDH1 knockdown cell toxicity (counter line); HT-1080 IDH1 knockdown viability, ATP luminescence, 48 h; Potency, µM (highest dose often 46.1 µM), for inactives: top-dose activity, negative = toxicity, hits mostly cytotoxic; hit rate 2% among 360,000; AID 686971;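 note: potency is the fitted concentration of half-maximal effect; 0% = DMSO wells and -100% = cell-free medium wells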
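Viability of IDH1-knockdown HT-1080 fibrosarcoma cells was assessed by CellTiter-Glo after 48 h at 37 °C with titrated compound; concentration-effect curves were classified by fit quality and response size.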
HT1080-NT tox: kills 2HG-producing HT-1080-NT fibrosarcoma cells; hit rate 1.6% among 360,000; HT-1080-NT fibrosarcoma viability, CellTiter-Glo ATP luminescence, 48 h; Potency, µM (highest dose often 46.1 µM), inactives show at the top dose activity, negative = less viability, actives largely listed as cytotoxic;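 note: NT is the 2HG producing partner of a matched IDH1 knockdown line; potency is the fitted concentration of half-maximal effect; 0% = DMSO-treated cells and -100% = media-only wells without cells; nearly all actives have a fitted effect of over 55% in size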
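Fibrosarcoma NT cells, 750 per well in 5% FBS RPMI, were exposed to compound for 48 hours. Viability: CellTiter-Glo luminescence.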
IL-1B inflam inh: blocks inflammasome-driven IL-1 beta release; THP-1 LPS/ATP IL-1B secretion, AlphaLISA, 16 h; hits give low values; activity change, % at 57.5 µM; hit rate 4.7% among 360,000; AID 743279; in the data active = activity change below about -50%; inconclusive = mostly about -30% to -49%
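Secreted IL-1B measured by AlphaLISA bead assay after 16 h compound exposure of THP-1 cells; compounds (final up to 57.5 uM) added 1 h before LPS (250 ng/mL) and ATP (1.25 mM) stimulation; lower signal means less secretion.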
TDP1 cell CPT: growth inhibition of DT40 Tdp1-/-;hTDP1 cells with camptothecin (screen for TDP1 inhibitors); chicken DT40 Tdp1-/-;hTDP1 cells + 20 nM CPT, ATP luminescence, 48 h; Potency, µM (top dose mostly 46.2 µM), without a hit: top-dose activity change, negative = growth inhibition, usual class: inhibitors; AID 686979; hit rate 12% among 420,000; note: potency is the fitted concentration of half-maximal effect; nearly all actives have a fitted effect of over 55% in size
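Chicken DT40 Tdp1-/- cells complemented with human TDP1, 400 cells/well, exposed to compounds plus 20 nM camptothecin for at least 48 h at 37 C; viability read as ATP content by CellTiter-Glo luminescence.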
An asterisk follows results filed as active; ? = inconclusive; . = no result shown; ! = not active in a repeat. An excerpt weighted towards active compounds, which were near 19% of everything screened. Unless noted, calls come from the whole dose curve; as a rule, active = well fitted curve in the direction sought with a large enough effect; inconclusive = small, poorly fitted or top-dose-only effect, or another doubt; inactive = no such curve, though single readings can be large; an effect the other way counts as inactive or inconclusive. Unless noted, % is set by controls: 0 for no effect and ±100 for the full control effect.

SMILES | TDP1 cell noCPT | HT1080 IDH1KD tx | HT1080-NT tox | IL-1B inflam inh | TDP1 cell CPT
Cc1[nH]c(=O)[nH]c(=O)c1S(=O)(=O)Nc1ccc(F)c([N+](=O)[O-])c1 | 2% | 4% | 3% | -1 | -8%
Cc1ccc(CNC(=O)c2cc(S(=O)(=O)N3CCCC3)cn2C)cc1 | -6% | 1% | 8% | 2 | -20%
Cc1cccc(-n2ncc3c2CCCC3NC(=O)c2ccncc2)c1C (centres undefined) | 0.23µM* | -9% | 0% | 18 | -7%
COc1cccc(N2C(=NC(=O)c3ccccc3)SC3CS(=O)(=O)CC32)c1 (centres undefined) | 12% | 10% | 20% | 0 | 3%
COc1cc(C)ccc1S(=O)(=O)NC(=O)C1(C)CCN1C(=O)c1ccc(C2CCCCC2)cc1 (centres undefined) | -20% | 1% | -1% | 50 | -23%
COc1ccccc1C(=O)COC(=O)c1nc(Cl)ccc1Cl | -24% | 9% | 14% | -7 | -2%
O=C(C[C@@H]1C/C=C\CCCC(=O)OC[C@@H]2CCCN2C1=O)N[C@H](CO)Cc1ccccc1 | -8% | 11% | 14% | 1 | 4%
O=C1NC[C@H](c2ccccc2)OC(=O)[C@@H](Cc2ccc(F)cc2)CC/C=C/C[C@@H]1CC(=O)N(CCO)Cc1ccccc1 | 23µM* | . | -25% | -22 | ?
CSc1ccc(/C=C(\C#N)C(=O)NC2CCCCC2C)cc1 (centres undefined) | 10µM* | ? | ? | -120* | ?
CCOc1ccc(-c2csc(Cn3c(CN4CCN(C)CC4)nc4ccccc4c3=O)n2)cc1 | 8.2µM* | -18% | -2% | -75* | 7.3µM*
CCOC(=O)c1c(NC(=O)C(=O)N/N=C/c2ccccc2O)sc2c1CCCCC2 | 3.3µM* | ? | ? | 40 | 2.9µM*
CCC(=O)Nc1cccc(-c2cn3c(C)csc3n2)c1 | -29% | . | . | . | -9%
Cc1ccc(SCc2nc(N)nc(Nc3ccccc3C)n2)cc1C | ? | -14% | -10% | 17 | ?
Cc1ccc(S(=O)(=O)N(CCc2ccccc2)CC(=O)Nc2ccc(Br)cc2)cc1 | 16µM* | . | . | . | ?
CN1OC[C@@H]2CN(C(=O)CCc3ccccc3)[C@H](c3cccc(-c4ccccc4)c3)C[C@@H]21 | ? | -3% | -4% | 0 | 26µM*
CCN1/C(=C2/SC(=S)N(C)C2=O)C=Cc2cc(C)ccc21 | 0% | 23% | 24% | -9 | -8%
Cc1cc(NC(=O)c2cccc(S(=O)(=O)N3CCCCCC3)c2)n(-c2ccccn2)n1 | 21µM* | 2% | 3% | -18 | ?
CNC(=O)CC1C(=O)N(c2ccc(Cl)cc2)C(=S)N1CCc1ccc(OC)c(OC)c1 (centres undefined) | 9.2µM* | -21% | -29% | -50* | ?
CC(=O)N1CCCc2cc(S(=O)(=O)N3CCCC(C)C3)ccc21 (centres undefined) | -13% | 8% | 4% | 5 | 5%
CCn1cnc2cc(NCc3ccc(Br)cc3)ccc21 | ? | -9% | -13% | ? | -27%
CCCN(CC(=O)Nc1ccccc1C)C(=O)C1CCN(C(=O)Nc2ccccc2)CC1 | -5% | 0% | 0% | 4 | -5%
CC1CCc2sc(C(=O)NC3CCN(Cc4ccccc4)CC3)cc2C1 (centres undefined) | 13µM* | ? | -21% | -59* | 21µM*
CCOc1ccc(/C=C2\SC(=S)NC2=O)cc1OC | ? | -19% | -23% | 11 | ?
CC(C(=O)NN=C(c1ccccc1)c1ccccc1)N1CCOCC1 (centres undefined) | 16µM* | 7% | 10% | 3 | ?
CCCCN(C)C(=O)c1ccc2c(c1)N(Cc1ccc(F)cc1)C(=O)c1ccccc1S2(=O)=O | 16µM* | . | . | . | 16µM*
SMILES | TDP1 cell noCPT | HT1080 IDH1KD tx | HT1080-NT tox | IL-1B inflam inh | TDP1 cell CPT
O=C(NC1(C(=O)O)CCCC1)c1ccccc1 | -15% | 18% | 8% | -3 | 4%
CC[C@H]1c2[nH]c3ccccc3c2C[C@@H]2C(=O)N(c3ccc(F)cc3)C(=O)N21 | ? | -10% | -1% | 10 | 16µM*
CC(C)N(CCCNC(=O)c1nn(C)c2c1CS(=O)(=O)c1ccccc1-2)Cc1ccccc1 | -3% | -3% | -5% | 4 | 16µM*
COc1ccc(Nc2c(-c3ccc(C)o3)nc3cc(C)ccn23)cc1 | 12µM* | . | . | . | 15µM*
Cc1ccc(-n2ncc(C(=O)N3CCc4ccccc4C3)c2C2CCN(C(=O)OC(C)(C)C)CC2)cc1C | ? | . | . | . | 10µM*
CC(C)(O)c1cc2ccc(C#Cc3ccsc3)cc2c(=O)o1 | ? | -1% | -9% | -22 | ?
O=C(Cc1ccc(-n2c(=O)[nH]c3ccsc3c2=O)cc1)N1CCN(c2ccc(Cl)cc2)CC1 | ? | -9% | -13% | -75* | ?
Cc1cccc(NC(=O)CSc2cn(CC(=O)N3CCC(C)CC3)c3ccccc23)c1C | 9.2µM* | . | . | . | 23µM*
CCn1c2c(c(=N)c3ccccc31)CCC2 | -25% | ? | ? | -2 | 5%
Clc1ccc(/C=C/c2ccc3ccccc3n2)c(Cl)c1 | ? | . | . | . | -6%
CCOC(=O)C1=C(C)NC(=O)NC1c1cn(-c2ccccc2)nc1-c1ccc(OC(C)C)cc1 (centres undefined) | 16µM* | . | . | . | ?
CC(C)Oc1ccc(C(=O)CCN2CCOCC2)cc1 | 3.7µM* | -10% | -22% | 1 | 3.3µM*
Cc1ccc(OCCn2c(C3CC(=O)N(Cc4ccccc4)C3)nc3ccccc32)cc1 (centres undefined) | 15µM* | -22% | -23% | -22 | ?
COc1ccc2[nH]c3c(c2c1)CCN1C(=O)C(CC(=O)NCc2cccc(C(F)(F)F)c2)C[C@H](C(=O)N2CCCCC2)[C@@]31CCc1ccccc1 (some centres undefined) | ? | 0% | 2% | ? | 16µM*
Nc1cccc2c1C(=O)N(C(=O)/C=C/c1cccc(F)c1)C2=O | ? | 16µM* | 18µM* | -70* | ?
CCn1c(=N)n(CCOc2ccc(Br)cc2)c2ccccc21 | 5.2µM* | . | . | . | 5.8µM*
COc1ccc(C(=O)OCC(=O)NC2CCCCCCC2)cc1OC | -21% | 1% | 1% | 3 | 3%
